± gives the standard deviation of the averaged measurements. The full ranking holds about 33,000 sequences; the median of “E-score (rank enrichment, -0.5 to 0.5)” is about -0.0068, and the highest 2% start at about 0.24. The list comes from a sample in which the highest values are over-represented; it also holds similar and randomly drawn sequences.
test system: muMax20 (Max(13-93) K31hArg/K57hArg, M65Nle); assay: PBM 8-mer E-score (E-score (rank enrichment, -0.5 to 0.5)); higher = stronger preferential binding
Description: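 Protein binding microarray (universal PBM chip covering all 10-mers in fixed probe flanks) with chemically synthesized human Max(13-93) bHLH-LZ analogs (not full-length Max) bearing noncanonical residues (hArg, Tha, Aib, Nle at 65) and aromatic Cys staples. Read-out per 8-mer (and its reverse complement): E-score (rank-based enrichment, -0.5 to 0.5) and Z-score of median probe intensity.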

Sequence | PBM 8-mer E-score
AAAAAACC | 0.2 ± 0.036
ATACACAG | 0.0766 ± 0.089
AAATCCGT | -0.0161 ± 0.1
ATAACGTA | 0.24 ± 0.0069
AGCGATTG | -0.152 ± 0.033
AAATACAC | 0.273 ± 0.038
CCATAGTA | 0.0366 ± 0.064
CCTGCCCC | -0.167 ± 0.078
GCGAATCA | -0.157 ± 0.067
AGTAACAG | 0.142 ± 0.024
CTGTGTTA | 0.0692 ± 0.087
ACGTGGTA | 0.309 ± 0.021
ATAGCAAG | 0.248 ± 0.0032
AACCACGA | 0.141 ± 0.09
CATAAGAG | 0.0912 ± 0.02
AAGATAGT | 0.0344 ± 0.11
ATGAGACC | -0.0938 ± 0.12
AATGCATT | 0.348 ± 0.072
ATTACAGG | 0.236 ± 0.066
CAACGGCC | -0.206 ± 0.059
CCTCCGGC | -0.116 ± 0.096
AGCCAGCC | -0.293 ± 0.06
CGAGTGTC | -0.179 ± 0.053
CCGTGTCG | -0.1658 ± 0.00081
AACGAACG | 0.0291 ± 0.073

Sequence | PBM 8-mer E-score
GTTGAACA | 0.031 ± 0.035
ACATGCAC | 0.185 ± 0.034
AGTGTGAT | 0.125 ± 0.043
ATAAGGTA | 0.244 ± 0.019
GCAGGTGA | -0.0216 ± 0.0013
CGGTCTCA | -0.242 ± 0.2
CACTGCAC | -0.0231 ± 0.055
CTGATATA | 0.0184 ± 0.051
CTATCTAA | 0.0704 ± 0.073
GTCCTGAA | -0.111 ± 0.053
CACGCGTA | 0.248 ± 0.051
ATTATAAT | 0.201 ± 0.042
CCGAAAAG | 0.0771 ± 0.15
ATATATGA | 0.218 ± 0.069
CTAATGTA | 0.1481 ± 0.0014
ATACAAGC | 0.243 ± 0.079
TATGTTGA | 0.238 ± 0.044
AACATGCA | 0.206 ± 0.1
TACAAAAA | 0.285 ± 0.024
ATGACGCG | 0.0788 ± 0.13
CATGATAA | 0.263 ± 0.034
ATAACGCG | 0.073 ± 0.11
CGAGAAGA | 0.0468 ± 0.0088
AACATACA | 0.252 ± 0.0071
AGATTATG | 0.00982 ± 0.022

Sequence | PBM 8-mer E-score
CCAGTTTA | -0.0199 ± 0.068
ATAAGAGG | 0.0841 ± 0.026
ACTCCTCT | -0.0496 ± 0.01
ACACTCGG | -0.0657 ± 0.025
AAACGCGA | 0.0862 ± 0.15
ACAGAGGG | -0.155 ± 0.0044
AATACAAG | 0.137 ± 0.0018
ATAGCGTG | 0.161 ± 0.019
AACCGCAC | 0.0872 ± 0.056
AATCAGCG | -0.0368 ± 0.011
ACGTTTAT | 0.0742 ± 0.017
GATAGCAC | 0.0754 ± 0.042
GCATGTTA | 0.116 ± 0.14
AAACAAAT | 0.284 ± 0.031
GAAGAGGC | -0.108 ± 0.083
CCCGTGTC | -0.147 ± 0.032
CGACGTGA | 0.124 ± 0.012
AATATGGT | 0.095 ± 0.017
CACGCGAG | 0.0936 ± 0.048
ACATGTAC | 0.286 ± 0.021
TACATATA | 0.238 ± 0.022
GGCGTACA | -0.082 ± 0.02
GTGTATAA | 0.1625 ± 0.0011
AAATAACA | 0.204 ± 0.018
CATAATCA | 0.08 ± 0.021

Sequence | PBM 8-mer E-score
CTATGGTC | -0.125 ± 0.061
CGCACTCA | -0.0736 ± 0.0069
CACGCGTC | 0.208 ± 0.048
TAATATGA | 0.221 ± 0.017
GGGGTACC | -0.196 ± 0.038
CATGTGTA | 0.332 ± 0.054
GATTAACA | 0.156 ± 0.037
CACGCGGG | 0.154 ± 0.086
ATCGTAAA | 0.211 ± 0.026
GTGATGTA | 0.2775 ± 0.00062
ATTTGTCA | 0.123 ± 0.0081
GTATAAAC | 0.137 ± 0.05
ATAAGAAT | 0.165 ± 0.04
CAATAATG | 0.117 ± 0.023
CTTATATC | 0.137 ± 0.08
ATACCCCG | -0.0795 ± 0.096
AAAACCCC | 0.126 ± 0.077
ACGCACGT | 0.288 ± 0.066
GCACGTTA | 0.0863 ± 0.14
ATAATTTG | 0.167 ± 0.077
ACTATTAT | 0.204 ± 0.056
ATTAAGTG | 0.148 ± 0.031
AAGCACGT | 0.297 ± 0.12
CAGGCGCC | -0.0488 ± 0.0079
ACCTATAC | 0.0268 ± 0.14

Sequence | PBM 8-mer E-score
ATGACACG | 0.238 ± 0.041
CTATCACA | 0.169 ± 0.029
CTAGGGAA | 0.00576 ± 0.011
GATTGCCA | -0.0436 ± 0.034
GAACTTTA | -0.157 ± 0.037
CGCAAGTC | -0.182 ± 0.004
GCGGCATA | -0.00641 ± 0.021
CCCATGGC | -0.167 ± 0.041
ACATACAT | 0.243 ± 0.029
ATAACTAA | 0.245 ± 0.0085
CATTATTC | 0.104 ± 0.032
ATTTCAAA | 0.252 ± 0.0095
ATTCATTC | 0.287 ± 0.035
AAACAAAC | 0.154 ± 0.025
AACACGTC | 0.091 ± 0.002
ATGTAACA | 0.244 ± 0.057
ATCAATGA | 0.164 ± 0.044
ATAAAAAG | 0.328 ± 0.066
AGCTTTGC | -0.066 ± 0.034
AACCACGT | 0.369 ± 0.057
CAGTGCTA | -0.08 ± 0.053
AGTAACAA | 0.117 ± 0.048
AACGTAAG | -0.0553 ± 0.13
CTCTAACC | -0.0244 ± 0.061
ATGTGTTA | 0.276 ± 0.076

Sequence | PBM 8-mer E-score
CCATATAA | 0.225 ± 0.044
GACATACA | 0.167 ± 0.11
AGGCGGGA | 0.0523 ± 0.011
GCGGAACC | -0.175 ± 0.0029
GAACCTCC | -0.133 ± 0.0052
TGAAGACA | -0.094 ± 0.12
CTAGCCAG | -0.0885 ± 0.015
CGGTACAC | -0.0567 ± 0.015
CCAGCTGC | -0.272 ± 0.12
AAGGATAC | -0.00358 ± 0.02
ATAATTAA | 0.175 ± 0.05
ATTTTGAA | 0.253 ± 0.084
CACGCGGC | 0.281 ± 0.064
TCCCTAGA | -0.0505 ± 0.13
GAAACCCC | -0.0104 ± 0.014
TAGATCTA | 0.0708 ± 0.14
GAAAACAC | 0.0158 ± 0.069
AGTATAAA | 0.213 ± 0.011
CTCATACC | 0.014 ± 0.025
ACGTGTAA | 0.327 ± 0.048
ACCAGGTG | -0.184 ± 0.13
CTATGCCC | -0.0261 ± 0.02
CCGAGTAA | -0.0803 ± 0.014
AGTATTAG | 0.0793 ± 0.032
AAATTGTA | 0.282 ± 0.017

Sequence | PBM 8-mer E-score
ACCGCTAC | -0.215 ± 0.034
TAGTATCA | 0.131 ± 0.033
ACCATGTA | 0.0719 ± 0.046
GCCTCAGA | -0.218 ± 0.018
GAGGATAA | 0.0253 ± 0.093
GATCCAAC | -0.0916 ± 0.056
AGCGTTGC | -0.0889 ± 0.092
AACTTGAT | 0.198 ± 0.024
AAACCCCG | 0.193 ± 0.062
ATATAAAC | 0.324 ± 0.045
CATACTTC | 0.181 ± 0.048
AGCTCCCC | -0.0268 ± 0.092
ATGCATTA | 0.28 ± 0.079
AAACGAGA | 0.18 ± 0.13
CATATATG | 0.259 ± 0.017
ACGAAAAC | 0.248 ± 0.03
GAGTCGGC | -0.146 ± 0.055
AGTGTATC | 0.123 ± 0.049
GGTAATAA | 0.0931 ± 0.008
AATTAAAG | 0.108 ± 0.13
ACGTATCT | 0.0322 ± 0.12
GGTAGAAA | 0.0368 ± 0.022
